From PubChem
HP1b chromo inh = blocks HP1-beta chromodomain binding to methylated histone tails; actives 0.56% (n = 390,000); Potency, µM (top dose mostly 114 µM), without a hit: at the highest dose activity change, negative = inhibition, usual class: inhibitors; AID 540317; P83916; AlphaScreen HP1-beta / biotin-H3K9me3 peptide binding; further: nearly all actives have a fitted effect of over 70% in size
Target sequence (P83916 whole entry, looked up): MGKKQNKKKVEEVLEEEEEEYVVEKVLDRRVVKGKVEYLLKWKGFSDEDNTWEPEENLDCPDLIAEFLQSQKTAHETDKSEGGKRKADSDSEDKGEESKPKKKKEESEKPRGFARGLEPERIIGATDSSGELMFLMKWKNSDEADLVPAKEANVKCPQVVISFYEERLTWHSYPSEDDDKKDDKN
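HP1-beta protein (50 nM final) preincubated 30 min at room temperature with biotinylated H3(1-18)K9me3 peptide (50 nM) in PBS pH 7.4, 0.01% Tween-20, then compound added for 30 min. AlphaScreen streptavidin donor/nickel chelate acceptor beads (10 ug/mL final), 30 min dark, luminescence read.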
BAZ2B block = inhibitors of human BAZ2B bromodomain | Q9UIF8 | AlphaScreen BAZ2B-H3K14Ac peptide displacement | Potency, µM (titrated, usually from 114 µM), for the others: at the top dose activity change, negative = inhibition, hits mostly inhibitors | actives 4.4% (n = 360,000) | AID 504333; further: on the % scale 0 is the no-effect control and ±100 the full control effect; nearly all actives have a fitted effect of over 60% in size
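In this displacement format the biotinylated H3(5-23) peptide acetylated at Lys14 serves as ligand at 50 nM, with BAZ2B at 50 nM in PBS pH 7.4 containing 0.01% Tween-20. Donor and acceptor beads are 10 ug/mL final.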
JMJD2A Tudor inh = blocks the human JMJD2A Tudor domain; O75164; AlphaScreen JMJD2A-Tudor / H3K4me3 peptide binding; Potency, µM (doses to about 114 µM), for inactives: at the highest dose activity change, negative = inhibition, most hits filed as inhibitors; actives 4.4% (n = 390,000); AID 504339; further: on the % scale 0 is the no-effect control and ±100 the full control effect; nearly all actives have a fitted effect of over 50% in size
Sfp PPTase inh = inhibitors of Bacillus subtilis Sfp phosphopantetheinyl transferase | Biochemical Sfp PPTase activity, qHTS | Potency, µM, for inactives: largest response in the series, negative = inhibition, most hits filed as inhibitors | actives 3.5% (n = 310,000) | AID 1490;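 further: the enzyme is Sfp with the accession as filed and its product quenches rhodamine fluorescence; 0% = enzyme reaction without inhibitor and -100% = no enzyme wells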
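Fluorescence-quenching assay: 15 nM Sfp-PPTase preincubated 15 min at room temperature with compound, then 5 uM rhodamine-CoA and 12.5 uM BHQ-2-labelled YbbR peptide added. Fluorescence (ex 525/em 598 nm) read at start and after 30 min; difference gives rate.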
PLK1 PBD block = blocks phosphopeptide binding to human PLK1 polo-box domain; actives 2.8% (n = 360,000); Plk1 PBD binding of FITC phosphopeptide, fluorescence polarization; AID 720504; Potency, µM, for inactives: max response, negative = inhibition, usual class: inhibitors; P53350; further: series mostly up to about 57 µM; on the % scale 0 is the no-effect control and ±100 the full control effect; nearly all actives have a fitted effect of over 65% in size
G9a block = blocks human histone lysine methyltransferase G9a | Q96KQ7 | G9a H3K9 monomethylation, AlphaScreen, 2 h | Potency, µM (titrated, usually from 102 µM), for the others: at the highest dose activity, negative = inhibition, usual class: inhibitors | actives 8.8% (n = 350,000) | AID 504332; further: on the % scale 0 is the no-effect control and ±100 the full control effect; nearly all actives have a fitted effect of over 75% in size
Target sequence (Q96KQ7 913-1193 limits assumed): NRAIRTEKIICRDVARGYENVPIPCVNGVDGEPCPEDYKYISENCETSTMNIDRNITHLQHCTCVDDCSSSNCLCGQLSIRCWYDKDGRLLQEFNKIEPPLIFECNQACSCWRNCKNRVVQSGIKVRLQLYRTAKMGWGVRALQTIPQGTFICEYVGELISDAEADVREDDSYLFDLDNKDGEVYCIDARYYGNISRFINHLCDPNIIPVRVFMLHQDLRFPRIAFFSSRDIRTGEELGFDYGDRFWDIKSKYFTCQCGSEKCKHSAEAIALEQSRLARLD
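AlphaScreen read-out: biotin-H3K9 peptide (500 nM) methylation by 20 nM enzyme with 20 uM SAM, 2 h at room temperature after 15 min compound preincubation; anti-monomethyl H3K9 antibody plus donor/acceptor beads, 10 min dark.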
* = called active by the depositor; [ ] = dose if it differs, or a comment. This is a sample that favours compounds with a hit; in the whole collection about 12% have one here. The call rests on the fitted dose curve; in most records, active means well fitted curve in the direction sought with a large enough effect; inconclusive means small, poorly fitted or top-dose-only effect, or another doubt; inactive means no such curve, though single readings can be large; an effect the other way counts as inactive or inconclusive. Potency means the concentration at half of the fitted maximal effect.

`CSc1nn(CC(=O)Nc2cc(C)ccc2C)c(N)c1S(=O)(=O)c1ccccc1` gave HP1b chromo inh 6%, BAZ2B block -10%, JMJD2A Tudor inh -30% and G9a block -2%[59 µM].
Screening CC(=O)N1CCCc2cc(S(=O)(=O)Nc3ccc4c(c3)OCO4)ccc21 returned HP1b chromo inh 10%, BAZ2B block -4%, JMJD2A Tudor inh -21%, Sfp PPTase inh -6%, PLK1 PBD block -8% and G9a block 50µM*.
`CCN1CCN(C(=O)C(C)Nc2cc(Cl)c(OC)cc2OC)CC1` (stereo not given) gave HP1b chromo inh 11%, JMJD2A Tudor inh -29%, Sfp PPTase inh -7%, PLK1 PBD block -6% and G9a block 40µM*.
For CC(=O)Nc1ccc(C(=O)NNC(=O)c2cc([N+](=O)[O-])cc([N+](=O)[O-])c2)cc1 the results were HP1b chromo inh 14%, BAZ2B block -23%, JMJD2A Tudor inh -8%, Sfp PPTase inh 8%, PLK1 PBD block -2% and G9a block -32%.
`CC(=O)c1cccc(N=Nc2c(-c3ccccc3)[nH]n(-c3ccccc3)c2=O)c1` gave HP1b chromo inh 14µM*, BAZ2B block 5µM*, JMJD2A Tudor inh inconclusive, Sfp PPTase inh inconclusive and PLK1 PBD block 24µM*.
For O=C(/C=C/c1ccc([N+](=O)[O-])cc1)c1ccccc(=O)c1O the results were HP1b chromo inh inconclusive, JMJD2A Tudor inh inconclusive and PLK1 PBD block -30%.
Screening Cc1[nH]c2c(C)cccc2c(=O)c1CN1CCCCCC1 returned HP1b chromo inh 33%, BAZ2B block -4%, JMJD2A Tudor inh -6%, Sfp PPTase inh 7%, PLK1 PBD block -4% and G9a block -16%.
`O=C(NN=C1c2ccccc2-c2ccccc21)c1ccccn1` gave HP1b chromo inh 11%, BAZ2B block 50µM*, JMJD2A Tudor inh inconclusive, Sfp PPTase inh inconclusive, PLK1 PBD block -11% and G9a block 4%.
Screening O=C(CCN1C(=O)C2C3C=CC(C3)C2C1=O)NCCc1ccccc1 (stereo not given) returned HP1b chromo inh -5%, BAZ2B block -6%, JMJD2A Tudor inh -14%[11.4 µM], Sfp PPTase inh -1%, PLK1 PBD block 24µM* and G9a block -32%.
`CCOc1ccccc1N(C)C(=O)c1ccc2c(=O)n3c(nc2c1)CCCCC3` gave HP1b chromo inh 1%, BAZ2B block -6%, JMJD2A Tudor inh -28%, Sfp PPTase inh 17% and PLK1 PBD block 24µM*.
C#CCOCCOCCOCCNc1nc(N2CCOCC2)nc(N2CCN(C(=O)[C@H]([C@@H](C)CC)n3cc([C@@H](N)CC(C)C)nn3)CC2)n1 was read as HP1b chromo inh 31%, BAZ2B block -9%, JMJD2A Tudor inh -19%, Sfp PPTase inh 12%, PLK1 PBD block -14% and G9a block 11%[12.7 µM].
CCOC(=O)c1nc2cc3n(c(C)c-2c1C)C(C)C(CC)=C3C (stereo not given) was read as HP1b chromo inh 19%, JMJD2A Tudor inh -6%[57.1 µM] and PLK1 PBD block -15%.
CC(=O)c1c(O)c(C)c(O)c2c1OC1=CC(=O)C(C(C)=O)C(=O)[C@@]12C (stereo not given in full) was read as HP1b chromo inh 15%, BAZ2B block -27%, JMJD2A Tudor inh -32%, Sfp PPTase inh 22%, PLK1 PBD block 13% and G9a block 50µM*.
For C=CCc1c(C)nc2c(OC)cccc2c1Cl the results were HP1b chromo inh 27%, BAZ2B block 5%, JMJD2A Tudor inh -11%, Sfp PPTase inh 13%, PLK1 PBD block -22% and G9a block 3%.
`S=C(NCCCN1CCOCC1)N1CCN(c2cccc(Cl)c2)CC1` gave HP1b chromo inh 9%, BAZ2B block -21%, JMJD2A Tudor inh -33%, Sfp PPTase inh inconclusive, PLK1 PBD block inconclusive and G9a block 32µM*.
CCCCN(C(=O)CSCc1c(C)noc1C)c1c(N)n(CCC)c(=O)[nH]c1=O was read as HP1b chromo inh 15%, BAZ2B block -4%, JMJD2A Tudor inh -13%, Sfp PPTase inh 8%, PLK1 PBD block -10% and G9a block inconclusive.
